Assay outcomes (PubChem BioAssay)
SARS PLpro yeast = qHTS of Yeast-based Assay for SARS-CoV PLP. S. cerevisiae expressing SARS-CoV PLpro, growth rescue. Potency, µM (highest dose often 32.9 µM), inactives show at the highest dose activity, positive = growth rescue, most hits filed as activators. hit rate 0.19% among 330,000. AID 485353, 2010; note: potency is the fitted concentration of half-maximal effect; 0% is about no effect; nearly all actives have a fitted effect of over 55% in size
Cycloheximide cs = Cycloheximide Counterscreen for Small Molecule Inhibitors of Shiga Toxin; cell reporter, cycloheximide protein synthesis inhibition counterscreen; hit rate 12% among 300,000; max response, %; in the data active = max response mostly above about 13%, no sharp cut-off; inactive = mostly below about 14%; note: read at 38.3 µM for the half of the compounds with a filed dose; 0% is about no effect
Shiga toxin inh = A qHTS for Small Molecule Inhibitors of Shiga Toxin; Vero cells, Shiga toxin protein synthesis inhibition reporter; inhibition, % at 38.7 µM; hit rate 9.2% among 290,000; AID 2315, 2010; in the data active = inhibition mostly above about 28%, no sharp cut-off; inactive = mostly below about 43%; note: 0% is about no effect
NS1 inh = qHTS Assay for Inhibitors of Influenza NS1 Protein Function; hit rate 0.4% among 270,000; Potency, µM (highest dose often 46.1 µM), without a hit: at the highest dose activity, positive = more growth; note: potency is the fitted concentration of half-maximal effect; actives are rising curves; nearly all actives have a fitted effect of over 50% in size
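In this qHTS, NS1 from influenza A is expressed in budding yeast, where it slows growth. Cells are switched from glucose to 2% galactose medium (pH 6.0, -URA), treated with compound, and growth recovery is read at OD600.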
Starred values were filed as active, the others as inactive; ? = inconclusive; . = no result shown; + = active, no number. This is a sample that favours compounds with a hit; in the whole collection about 12% have one here. Unless noted, calls come from the whole dose curve.

SMILES | SARS PLpro yeast | Cycloheximide cs | Shiga toxin inh | NS1 inh
Cc1cc(C(=O)Nc2ccc3c(c2)OCCO3)c(C)o1 | -7% | 28* | 68* | -19%
COc1ccc(C(=O)NCC(C)(C)N2CCOCC2)cc1S(=O)(=O)N1CCCC1 | -1% | . | . | .
CCCCOC(=O)Nc1nnc(C(C)C)s1 | -4% | 37* | 119* | .
Nc1nonc1-n1nnc(C(=O)N/N=C/c2ccc(OCc3ccccc3)cc2)c1CNc1ccccc1 | -5% | -2 | 17 | -31%
C/C(=N\N1CCN(c2ccccc2)CC1)c1ccc(O)cc1 | -2% | 24* | 45* | 0%
COc1cc(N/C(=N/S(=O)(=O)c2ccccc2)c2ccccc2)ncn1 | . | 46* | 68* | -16%
O=C(c1ccco1)N1CCN(c2c([N+](=O)[O-])nn(-c3cccc(Cl)c3)[n+]2[O-])CC1 | 10% | 14* | 22 | .
O=C(CCS(=O)(=O)c1ccccc1)NC1CCCCC1 | -5% | 59* | 90* | 2%
CN(C)C(CNC(=O)CCCN1C(=O)c2cccc3cccc(c23)C1=O)c1ccccc1 (centres undefined) | 0% | 5 | 3 | -2%
O=C(/C=C/c1ccccc1)NCCc1ccccc1 | -3% | 46* | 92* | -4%
CCc1ccc(Nc2ncc3c(n2)CC(c2ccc(OC)cc2)CC3=O)cc1 (centres undefined) | 0% | -4 | -16 | 3%
O=C(CCCc1cccs1)Nc1ccc2c(c1)OCO2 | 0% | 31* | 89* | .
COc1ccc(N(CC(=O)Nc2cccc(C(F)(F)F)c2)S(C)(=O)=O)cc1 | -13% | + | 20 | -1%
Cc1cc(OCC(=O)OCC(=O)NC2CCCC2)ccc1Cl | -8% | . | . | .
Oc1ccc(Cl)cc1N=Cc1sc2ccccc2c1Cl | -11% | 41* | 61* | .
CC(=O)Nc1sc(/C(C#N)=C/c2ccc(Cl)c(Cl)c2)nc1-c1ccc(C)cc1 | -11% | -2 | -6 | 45%
CN1CCCN(C)C1c1cc([N+](=O)[O-])ccc1O | . | . | . | -48%
CN(C)C(=O)c1cc(C(=O)c2ccc(C(F)(F)F)cc2)c[nH]1 | -2% | 16* | 21 | 2%
O=C(CSc1nc2nn(-c3ccccc3)c(=O)c-2c2n1CCCCC2)Nc1ccc(F)c(F)c1 | -4% | . | . | .
O=C(NCCn1ccc2ccccc21)C1CCCCC1 | ? | 18* | 24* | -76%
CC(=O)c1cccc(NC(=O)N2CCCC2C(=O)Nc2ccc3c(c2)OCCO3)c1 (centres undefined) | 0% | 14* | 87* | -1%
COc1ccc(C(=O)COc2ccc(F)cc2)c(O)c1 | 2% | 29* | 69* | -72%
Cc1ccc(C)c(NC(=S)N2CCCC2)c1 | -1% | -3 | -12 | -7%
Cc1cc2c(s1)c1cnn(Cc3cccc(Cl)c3)c(=O)c1n2C | . | -1 | -5 | .
Cc1c(C(=O)Nc2ccc3c(c2)OCO3)oc2ccccc12 | -5% | 43 | 121* | -69%
SMILES | SARS PLpro yeast | Cycloheximide cs | Shiga toxin inh | NS1 inh
CC(=O)c1ccc2oc3ccccc3c(=O)c2c1 | -15% | 15 | 17* | -15%
CC1SCC(=NOCc2c(Cl)cccc2Cl)CS1 (centres undefined) | 2% | 12 | 62* | 1%
COc1ccc(C(=O)NNC2=Nc3cccc4cccc2c34)cc1 | 2% | 1 | -17 | -2%
Cc1ccccc1NC(=O)COc1ccc(Br)cc1C | 15% | 41* | 54* | -13%
O=C(CCl)NCc1cc(-c2ccc(Cl)cc2)no1 | 0% | 16* | 29 | .
CC1CN(C(=O)COC(=O)c2cnc(Cl)c(Cl)c2)CC(C)O1 (centres undefined) | 2% | . | . | .
O=C(NC1CC1)c1ccc(CSCc2cccc(F)c2)o1 | -4% | 11* | 35 | -29%
N#Cc1c(SCC(N)=O)nsc1SCc1ccc(Cl)cc1 | 4% | 5 | -8 | 10%
CC(C)(C)NC(=O)C(=O)NNC(=O)c1cccc(F)c1 | -2% | 38* | 44 | .
CCc1nnc(NC(=O)C(C)C)s1 | -1% | -4 | -9 | 0%
CCN(CC(=O)Nc1c(F)cccc1F)C(=O)C1CCN(C(=O)Nc2ccccc2)CC1 | -1% | . | . | .
COc1ccccc1OCc1nc(C#N)c(N2CCCC2)o1 | 0% | 27* | 49* | -3%
Nc1ncnc2c1ncn2[C@@H]1O[C@H](COP(=O)(O)OP(=O)(O)OP(=O)(O)OP(=O)(O)OC[C@@H]2O[C@H](n3cnc4c(N)ncnc43)[C@@H](O)[C@@H]2O)[C@H](O)[C@H]1O | . | . | . | 1%
O=[N+]([O-])c1ccccc1/C=C/C=N/Nc1nc(N2CCCCC2)nc(N2CCCCC2)n1 | 0% | -3 | 20 | 7%
CCCCC1CCC(C(=O)N(C)CC(=O)Nc2cccc(OC)c2)CC1 (centres undefined) | 1% | . | . | .
C[C@@H]1O[C@H](O[C@@H]2C(O)[C@H](O)[C@@H](CO)O[C@H]2Oc2cc(O)c3c(=O)cc(-c4ccc(O)cc4)oc3c2)[C@H](O)[C@H](O)[C@H]1O (some centres undefined) | . | -7 | -13 | .
CNc1nc(-c2ccc3c(c2)CCN3C(=O)CC(C)(C)C)c(C)s1 | 0% | 7 | -2 | 3%
O=C(CCc1ccc(Oc2cc([N+](=O)[O-])cc([N+](=O)[O-])c2)cc1)N1CCCCCC1 | -95% | 5 | 23 | -10%
O=C(O)C/C(=C\c1cccc(NC(=O)c2ccccc2Cl)c1)c1nc2ccccc2s1 | -2% | 26* | 52* | -80%
Cc1cc(C(=O)Nc2ccncc2)ccc1[N+](=O)[O-] | -2% | 26* | 43 | -5%
O=C(N/N=C/c1ccc2ncccc2c1)c1cccc([N+](=O)[O-])c1 | 6% | 7 | 22 | -6%
C=C(C)C1CC=C(C)/C(=N\NC(=S)Nc2ccc(C)cc2)C1 (centres undefined) | ? | 23* | 54* | 8%
Cc1cc(C(=O)COc2ccccc2Cl)c(C)n1-c1ccc2c(c1)OCO2 | -13% | 53* | 93* | 20%
COc1ccc(OC)c(-c2nnc(-c3ccc(C)o3)o2)c1 | -5% | 36* | 75 | -11%
COc1cc(Br)cc2cc(C(=O)NCC3CCCO3)c(=O)oc12 (centres undefined) | 0% | -2 | -3 | 18%
SMILES | SARS PLpro yeast | Cycloheximide cs | Shiga toxin inh | NS1 inh
O=C(/C=C/c1ccc(Cl)cc1Cl)NCCSCc1ccccc1 | ? | 8 | 12 | -26%
O=C(N/N=C/C1CC2CCC1C2)c1c[nH]c2ccccc12 (centres undefined) | -2% | 23* | 40 | -1%
Fc1cccc(NC(=S)Nc2ccc(Br)cc2)c1 | -21% | 19* | 28 | -39%
CCOc1ccc(NC(=O)C(c2ccccn2)N(C(=O)CCl)c2ccc(OC)cc2)cc1 (centres undefined) | -14% | 55* | 77* | ?
C/C(=N\NC(=O)C(O)c1ccccc1)c1ccc(Cl)s1 (centres undefined) | -2% | -2 | -9 | -17%
CC(C)CC(=O)Nc1ccc(N2CCOCC2)cc1 | 7% | 16 | 89* | 16%
S=C(Sc1ccc(Cl)cc1)Sc1ccc(Cl)cc1 | -15% | 21* | 21 | 9%
COc1ccc(Cc2nnc(NC(=O)Cn3cnc4c3c(=O)n(C)c(=O)n4C)s2)cc1 | -3% | -2 | -5 | 28%
Cc1ccnc(NS(=O)(=O)c2ccc(NC(=O)c3ccc(S(=O)(=O)N4CCCC4)cc3)cc2)n1 | -4% | -5 | -22 | .
COCCCNCCCOc1ccc(C)cc1Br | -1% | -4 | -3 | -3%
Cc1nn(CC(=O)Nc2ccc(Cl)cc2)c(=O)c2cc(-c3ccccc3)nn12 | -3% | -9 | -5 | 6%
